Measured values from PubChem BioAssay.
Active and inactive are the calls of the source.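 Rule for the calls: active = inhibition above the hit cutoff set in the earlier primary screen (cut at about 27% in these data); inactive = the rest.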

The molecules below were run against Protein phosphatase methylesterase 1 (Homo sapiens) (UniProt Q9Y570) (assay: PME-1 inhibitor activity retest, confirmation, biochemical, fluorescence polarization, FP-Rh probe, triplicate (AID 2171;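 note: 0% = enzyme with DMSO and 100% = wells lacking PME-1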)). Conditions: recombinant PME-1, FP-Rh probe fluorescence polarization; at 5.9 µM; stronger effect = higher value.
Sequence of Protein phosphatase methylesterase 1 (Homo sapiens) (Q9Y570 whole entry, looked up): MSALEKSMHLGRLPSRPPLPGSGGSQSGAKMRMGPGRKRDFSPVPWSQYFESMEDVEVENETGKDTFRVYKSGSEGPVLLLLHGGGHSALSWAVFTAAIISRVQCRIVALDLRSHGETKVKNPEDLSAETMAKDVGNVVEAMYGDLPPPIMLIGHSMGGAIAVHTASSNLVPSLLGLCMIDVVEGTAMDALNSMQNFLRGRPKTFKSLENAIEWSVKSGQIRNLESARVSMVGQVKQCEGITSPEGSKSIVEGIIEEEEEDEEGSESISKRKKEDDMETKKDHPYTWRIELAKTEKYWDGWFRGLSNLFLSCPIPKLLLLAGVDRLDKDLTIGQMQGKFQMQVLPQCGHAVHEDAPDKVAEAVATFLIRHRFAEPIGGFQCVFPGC

inhibition, inactive:
COc1cc(/C=C2/C(=O)c3cccc([N+](=O)[O-])c3C2=O)c(Br)cc1O 16.7%, Cc1cccc2c(N=Nc3ccc(S(=O)(=O)Nc4cccc(Cl)c4)cc3[N+](=O)[O-])c(O)[nH]c12 -12.3%, CCN(CC)c1ccc(-c2nn3c(-c4ccccc4OC)nnc3s2)cc1 22.1%, COc1ccc2noc3c2c1C(=O)c1ccccc1-3 22.2%, Cc1ccc2nc(-c3sc4nc(C)cc(C)c4c3N)[nH]c2c1 18.2%, COc1ccc2oc(=O)c(-c3csc(Nc4cccc(O)c4)n3)cc2c1 9.36%, CCOC(=O)CCc1c(C)nc(SCCCn2c(=O)[nH]c3ccccc32)c(C#N)c1C 22.6%, O=C(N/N=C\c1ccc(COc2ccc([N+](=O)[O-])cc2)o1)c1cccc(Cl)c1 9.99%, C=CCc1cccc(/C=N/NC(=O)CNc2cccc3ccccc23)c1O 17.8%, Cc1cc(N)ccc1-n1c(C)ccc1C 6.22%, COc1ccc(NC(=O)Nc2cccc([N+](=O)[O-])c2)cc1Cl 2.05%, O=C(Nc1cccc(-c2csc(Nc3ccccc3)n2)c1)c1cc([N+](=O)[O-])cc(C(F)(F)F)c1 23%, O=[N+]([O-])c1ccccc1/C=C/C=N/Nc1ccc(S(=O)(=O)Nc2ccc(Cl)cc2)cc1[N+](=O)[O-] 14.2%, O=c1[nH]nc(CNc2ccc(O)cc2)c2ccccc12 8.74%, Cc1ccc(C)c(-n2c3nc(=O)[nH]c(=O)c-3cc3cc([N+](=O)[O-])ccc32)c1 24.5%

inhibition, active:
Cc1ccc(Nc2c([N+](=O)[O-])ccc3c2=NC2(CCCCC2)N=3)cc1 44.3%, CC(=O)Nc1ccc(Nc2c3c4c(cccc4n(C)c2=O)C(=O)c2ccccc2-3)cc1 31.5%, COc1cc2c(cc1OC)C(c1cc(Br)ccc1F)N(C(=O)CCl)CC2 (stereo not given) 51.5%, COC(=O)c1ccc(C2Nc3cccc4cccc(c34)N2)cc1 51.9%, Cc1c(O)ccc(/C(Cc2ccc3ccccc3n2)=N\O)c1O 53.5%, O=C1c2cccc3c(O)ccc(c23)C(=O)N1c1ccc(Cl)cc1 28.3%, O=C1c2ccccc2-c2onc3ccc(NCc4ccco4)c1c23 84.5%, COc1ccc(OC)c(-c2c3cc(O)c(=O)cc-3oc3cc(O)c(O)cc23)c1 169%, COc1cc(/C=C2\CCC/C(=C\c3ccc(O)c(OC)c3)C2=O)ccc1O 39.5%, Cn1c(=O)c(NCCc2ccccc2)c2c3c(cccc31)C(=O)c1ccccc1-2 177%
